# Data reported in PubChem BioAssay (NCATS).
# Inconclusive results are not listed. Where a call stands in place of a potency, no number is given. Calls of active or inactive are those of the source. The call rests on the fitted dose curve; in most records, active means well fitted inhibition curve with a large enough effect; inconclusive means small, poorly fitted or top-dose-only effect; inactive means flat fitted curve, though single readings scatter. Peptide text beside a SMILES is read from it.
# Tests used:
# Assay in all cases: qHTS profiling for inhibitors of Plasmodium falciparum proliferation (AID 504749); further: nearly all actives have a fitted effect of over 60% in size
# Settings in all cases: P. falciparum in erythrocytes, SYBR Green DNA, 72 h; series mostly up to 12.8 µM
# ATS189 = test system: ATS189
# How it was run: (§1)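 Each compound contacts P. falciparum-infected red blood cells for 72 h at 37 C; lysis buffer (Tris, EDTA, saponin, Triton X, SYBR Green I) is added and fluorescence measured next morning; values normalized to controls.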
# CP185 = test system: CP185
# How it was run: as §1
# CP191 = test system: CP191
# How it was run: as §1
# CP192 = test system: CP192
# How it was run: as §1
# CP211 = test system: CP211
# How it was run: as §1
# CP247 = test system: CP247
# How it was run: as §1
# CP268 = test system: CP268
# How it was run: as §1
# CP291 = test system: CP291
# How it was run: as §1
# CP315 = test system: CP315
# How it was run: as §1
# DIV30 = test system: DIV30
# How it was run: as §1
# HB3 = test system: HB3
# How it was run: as §1
# N140 = test system: N140
# How it was run: as §1
# PC26 = test system: PC26
# How it was run: as §1
# TAB113 = test system: TAB113
# How it was run: as §1
# TAB165 = test system: TAB165
# How it was run: as §1
# CP201 = test system: CP201
# How it was run: as §1
# CP305 = test system: CP305
# How it was run: as §1
# CP325 = test system: CP325
# How it was run: as §1
# CP329 = test system: CP329
# How it was run: as §1
# PC49 = test system: PC49
# How it was run: as §1
# Potency means the concentration at half of the fitted maximal effect.
Compound,Potency (ATS189),Potency (CP185),Potency (CP191),Potency (CP192),Potency (CP211),Potency (CP247),Potency (CP268),Potency (CP291),Potency (CP315),Potency (DIV30),Potency (HB3),Potency (N140),Potency (PC26),Potency (TAB113),Potency (TAB165),Potency (CP201),Potency (CP305),Potency (CP325),Potency (CP329),Potency (PC49)
COC1C=CO[C@@]2(C)Oc3c(C)c(O)c4c(O)c(c5c(nc6cc(C)ccn65)c4c3C2=O)NC(=O)/C(C)=C\C=CC(C)C(O)[C@@H](C)C(O)C(C)[C@@H](OC(C)=O)C1C (stereo partly drawn),12600 nM (active),10000 nM (active),11200 nM (active),10700 nM (active),15100 nM (active),8910 nM (active),12000 nM (active),13500 nM (active),7570 nM (active),1350 nM (active),11200 nM (active),3550 nM (active),1200 nM (active),12600 nM (active),2240 nM (active),,,,,
C[C@]1(c2ccccc2)OC(C(=O)O)=CC1=O,inactive,inactive,inactive,inactive,inactive,inactive,inactive,inactive,inactive,inactive,inactive,inactive,inactive,inactive,inactive,inactive,inactive,inactive,inactive,inactive
OCC1O[C@H](OC2C(CO)O[C@@](O)(CO)C2O)C(O)C(O)C1O (stereo partly drawn),inactive,inactive,inactive,inactive,inactive,inactive,inactive,inactive,inactive,inactive,inactive,inactive,inactive,inactive,inactive,inactive,inactive,inactive,inactive,inactive
NCC1CCC(N)C(O[C@@H]2C(O)[C@H](O[C@H]3OC(CO)C(O)C(N)C3O)[C@@H](N)C[C@H]2N)O1 (stereo partly drawn),inactive,inactive,inactive,inactive,inactive,inactive,inactive,inactive,inactive,inactive,inactive,inactive,inactive,inactive,inactive,inactive,inactive,inactive,inactive,inactive
Nc1nc2ncc(CNc3ccc(C(=O)NC(CCC(=O)O)C(=O)O)cc3)nc2c(=O)[nH]1 (stereo not drawn),inactive,inactive,inactive,inactive,inactive,inactive,inactive,inactive,inactive,inactive,inactive,inactive,inactive,inactive,inactive,inactive,inactive,inactive,inactive,inactive
CCCC(=O)O[C@]1(C(=O)CO)CCC2[C@@H]3CCC4=CC(=O)CC[C@]4(C)C3C(O)C[C@]21C (stereo partly drawn),inactive,inactive,inactive,inactive,inactive,inactive,inactive,inactive,inactive,inactive,inactive,inactive,inactive,inactive,inactive,inactive,inactive,inactive,inactive,inactive
COC(=O)C(Cc1ccccc1)NC(=O)C(N)CC(=O)O (stereo not drawn) (H-Asp-Phe-OMe; configuration not given here),inactive,inactive,inactive,inactive,inactive,inactive,inactive,inactive,inactive,inactive,inactive,inactive,inactive,inactive,inactive,inactive,inactive,inactive,inactive,inactive
CNC1C(OC2C(O[C@@H]3C(O)C(O)[C@@H](N=C(N)N)C(O)C3N=C(N)N)OC(C)[C@@]2(O)CO)OC(CO)C(O)C1O (stereo partly drawn),inactive,inactive,inactive,inactive,inactive,inactive,inactive,inactive,inactive,inactive,inactive,inactive,inactive,inactive,inactive,inactive,inactive,inactive,inactive,inactive
OCC1OC([S-])[C@H](O)C(O)C1O.[Au+] (stereo partly drawn),inactive,inactive,inactive,inactive,inactive,inactive,inactive,inactive,inactive,inactive,inactive,inactive,inactive,inactive,inactive,inactive,inactive,inactive,inactive,inactive
C[C@]12C=CC(=O)C=C1CCC1C2C(O)C[C@]2(C)C1CC[C@]2(O)C(=O)CO (stereo partly drawn),inactive,inactive,inactive,inactive,inactive,inactive,inactive,inactive,inactive,inactive,inactive,inactive,inactive,inactive,inactive,inactive,inactive,inactive,inactive,inactive
CCC(CCC(C)C1CCC2C3CC=C4CC(O)CC[C@@]4(C)C3CC[C@@]12C)C(C)C (stereo partly drawn),inactive,inactive,inactive,inactive,inactive,inactive,inactive,inactive,inactive,inactive,inactive,inactive,inactive,inactive,inactive,inactive,inactive,inactive,inactive,inactive
COc1ccc(CC(N)C(=O)NC2C(CO)OC(n3cnc4c(N(C)C)ncnc43)C2O)cc1 (stereo not drawn),794 nM (active),631 nM (active),891 nM (active),1070 nM (active),478 nM (active),891 nM (active),1510 nM (active),1070 nM (active),849 nM (active),849 nM (active),1000 nM (active),631 nM (active),849 nM (active),1000 nM (active),794 nM (active),1510 nM (active),1200 nM (active),1070 nM (active),1070 nM (active),2000 nM (active)
CC(=O)N[C@H](CC(C)C)C(=O)O,inactive,inactive,inactive,inactive,inactive,inactive,inactive,inactive,inactive,inactive,inactive,inactive,inactive,inactive,inactive,inactive,inactive,inactive,inactive,inactive
CC1CCC(C(C)C)C(=O)C1 (stereo not drawn),inactive,inactive,inactive,inactive,inactive,inactive,inactive,inactive,inactive,inactive,inactive,inactive,inactive,inactive,inactive,inactive,inactive,inactive,inactive,inactive
CCC(C)C(=O)OC1CCC=C2C=CC(C)C(CCC3CC(O)CC(=O)O3)[C@@H]21 (stereo partly drawn),inactive,inactive,inactive,inactive,inactive,inactive,inactive,inactive,inactive,inactive,inactive,inactive,inactive,,inactive,inactive,inactive,inactive,inactive,inactive
CC(=O)N[C@@H]1C(O)OC(CO)C(O)C1O (stereo partly drawn),inactive,inactive,inactive,inactive,inactive,inactive,inactive,inactive,inactive,inactive,,inactive,inactive,inactive,inactive,inactive,inactive,inactive,inactive,inactive
